Among the data in PubChem BioAssay AID1479146 (National Center for Advancing Translational Sciences (NCATS), 2020) are Potency and activity change, negative = cytotoxicity values, retold here.

Records with an inconclusive call do not appear. Entries that show only a call come without a potency. A number with no mark means an inactive call. Active and inactive are the calls of the source. The call rests on the fitted dose curve.

The nature of the test: Confirmatory qHTS for Huh7 cytotoxicity: counterscreen for inhibitors of MERS-S pseudo-typed particle cell entry. The following applies: viability; series mostly up to 57.1 µM. In general terms: In qHTS, concentration-response curves come from the screen itself.
In the case of `Cc1cn([C@H]2C[C@H](N=[N+]=[N-])[C@@H](CO)O2)c(=O)[nH]c1=O`, the Potency entry was “inactive”.

In the case of `CN(C/C=C/c1ccccc1)Cc1cccc2ccccc12`, the Potency result was “inactive”.

As to `CCCCc1oc2ccccc2c1C(=O)c1cc(I)c(OCCN(CC)CC)c(I)c1`, the Potency result is “inactive”.

In the case of `C/C=C(/C)C(=O)O[C@H]1C(C)=CC23C(=O)C(C=C(CO)[C@@H](O)[C@]12O)[C@H]1[C@@H](C[C@H]3C)C1(C)C` (some centres not stated), the Potency result is “inactive”.

In the case of `CN(C)CCC=C1c2ccccc2C(C)(C)c2ccccc21`, the Potency entry was “inactive”.

On to `COc1cc2nccc(Oc3ccc(NC(=O)NC4CC4)c(Cl)c3)c2cc1C(N)=O`, for which the Potency entry is “inactive”.

Take `CCc1c2c(nc3ccc(OC(=O)N4CCC(N5CCCCC5)CC4)cc13)-c1cc3c(c(=O)n1C2)COC(=O)[C@]3(O)CC`: the Potency entry was “inactive”.

As for `COc1c(OCCCN2CCOCC2)ccc2c3n(c(=NC(=O)c4cnc(N)nc4)nc12)CCN3`, the activity change, negative = cytotoxicity was -10.8% [at 11.2 µM].

`CC(C)C(=O)Oc1ccc(CO)cc1[C@H](CCN(C(C)C)C(C)C)c1ccccc1`: the Potency result was “inactive”.

Turning to `CC(=O)N1CCN(c2ccc(OC[C@H]3CO[C@](Cn4ccnc4)(c4ccc(Cl)cc4Cl)O3)cc2)CC1`, the Potency result is “inactive”.

In the case of `CCCCN=C(N)N=C(N)N`, the Potency result was “inactive”.

On to `C[C@]12CC[C@H](O)C[C@H]1CCC1C2CC[C@]2(C)[C@@H](c3ccc(=O)oc3)C[C@H]3O[C@]132` (some centres not stated), for which the Potency is 15.2 µM (active).

For `Cc1nnc(C(=O)NC(C)(C)c2nc(C(=O)NCc3ccc(F)cc3)c(O)c(=O)n2C)o1`, the Potency entry is “inactive”.

With `O=C1c2c(O)ccc(O)c2C(=O)c2c(NCCNCCO)ccc(NCCNCCO)c21`, the Potency is 17.1 µM (active).

As to `CN1CCC(=C2c3ccccc3C=Cc3ccccc32)CC1`, the Potency result was “inactive”.

On to `CCCCCCOC(=O)NC(=N)c1ccc(NCc2nc3cc(C(=O)N(CCC(=O)OCC)c4ccccn4)ccc3n2C)cc1`, for which the Potency result was “inactive”.

As to `O=c1ccc2ccccc2o1`, the Potency result is “inactive”.

As to `CCn1cc(C(=O)O)c(=O)c2cc(F)c(N3CCNC(C)C3)c(F)c21` (configuration not stated), the Potency entry was “inactive”.

For `CCCN1C[C@H](C)[C@@H](O)[C@](C)(O)[C@@H](CC)OC(=O)[C@H](C)[C@@H](O[C@H]2C[C@@](C)(OC)[C@@H](O)[C@H](C)O2)C(C)[C@@H](O[C@@H]2O[C@H](C)C[C@H](N(C)C)[C@H]2O)[C@](C)(O)C[C@H]1C` (some centres not stated), the Potency entry is “inactive”.

Take `Cc1nnc2n1-c1sc(CCc3ccc(CC(C)C)cc3)cc1C(c1ccccc1Cl)=NC2C` (configuration not stated): the Potency result is “inactive”.

Take `COc1cc([C@@H]2c3cc4c(cc3C(O[C@@H]3O[C@@H]5CO[C@@H](c6cccs6)OC5[C@H](O)[C@H]3O)C3COC(=O)[C@@H]32)OCO4)cc(OC)c1O` (some centres not stated): the Potency was 5.41 µM (active).

Turning to `CCCCCCNC(=O)n1cc(F)c(=O)[nH]c1=O`, the Potency result was “inactive”.

On to `COc1cccc2c1C(=O)c1c(O)c3c(c(O)c1C2=O)C[C@@](O)(C(=O)CO)C[C@@H]3O[C@H]1C[C@H](N)[C@@H](O)[C@H](C)O1`, for which the Potency is 2.15 µM (active).

Regarding `CC(=O)OCC1=C(C(=O)O)N2C(=O)[C@@H](NC(=O)Cc3cccs3)[C@H]2SC1`, the Potency entry is “inactive”.

As for `COc1cccc2c1C(=O)c1c(O)c3c(c(O)c1C2=O)C[C@@](O)(C(C)=O)C[C@@H]3O[C@H]1C[C@H](N)[C@H](O)[C@H](C)O1`, the Potency is 6.07 µM (active).

Turning to `CCN(CC)CCNC(=O)c1c(C)[nH]c(/C=C2\C(=O)Nc3ccc(F)cc32)c1C`, the Potency is 27.1 µM (active).

Turning to `COc1cccc2c1C(=O)c1c(O)c3c(c(O)c1C2=O)C[C@@](O)(C(=O)CO)CC3OC1CC(N2CCOC(OC)C2)C(O)C(C)O1` (some centres not stated), the Potency was 0.136 µM (active).
